Measured values as given in PubChem BioAssay AID977627 (Broad Institute, 2014).
Records with an inconclusive call do not appear. The source made the active and inactive calls. No rule for the calls is given here.

Test: growth inhibition of wild-type RFP versus H38-humanized GFP E. coli, dose response, H38 mutant GFP vs wild-type RFP, cherry-pick (AID 977627)
Settings: activity: measured here: wild-type RFP strain growth, at 50 µM, stronger effect = lower value

For `O=C(COC(=O)c1cccc(O)c1)Nc1ccc(Cl)cc1C(=O)c1ccccc1`, the activity was -8.13% and the outcome was “inactive”.
